Most compounds without a hit are left out; they make up all but 19% or so of the library.
KB-V1 MDR tox – kills drug-selected multidrug resistant KB-V1 cells; KB-V1 MDR cells viability, CellTiter-Glo, 72 h; Potency, µM (series often up to 46.1 µM), hits mostly cytotoxic; hit rate 3.4% among 400,000; further: nearly all actives have a fitted effect of over 60% in size
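Potencies derive from concentration-effect curves fitted to normalized luminescence (CellTiter-Glo) of KB-V1 cells treated for 72 h at 37 degrees C in phenol-red-free DMEM containing 10% FBS.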
DT40 TDP1 CPT – DT40-hTDP1 cell growth loss with CPT. hit rate 12% among 420,000. chicken DT40 Tdp1-/-;hTDP1 cells + 20 nM CPT, ATP luminescence, 48 h. Potency, µM (series often up to 46.2 µM), for inactives: at the top dose activity change, negative = growth inhibition, actives largely listed as inhibitors; further: nearly all actives have a fitted effect of over 55% in size
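Chicken DT40 Tdp1-/- cells stably complemented with human TDP1 were seeded at 400 cells/well in medium containing 20 nM camptothecin, exposed to pin-transferred compounds, and grown at 37 °C for at least 48 hr. Viability was read as ATP luminescence.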
HT1080-NT tox – kills 2HG-producing HT-1080-NT fibrosarcoma cells; HT-1080-NT fibrosarcoma viability, CellTiter-Glo ATP luminescence, 48 h; Potency, µM (series often up to 46.1 µM), inactives show at the highest dose activity, negative = less viability, usual class: cytotoxic; hit rate 1.6% among 360,000; AID 686970;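 further: NT is the 2HG producing partner of a matched IDH1 knockdown line; 0% = DMSO-treated cells and -100% = media-only wells without cells; nearly all actives have a fitted effect of over 55% in size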
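Viability of the 2HG-overproducing fibrosarcoma line after 48 hours of compound exposure at 37 degrees C was determined by luminescence with CellTiter-Glo, and concentration-effect curves were then fitted and categorized.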
DT40 TDP1 no CPT – qHTS for Inhibitors of human tyrosyl-DNA phosphodiesterase 1 (TDP1): qHTS in cells in absence of CPT; hit rate 15% among 420,000; Potency, µM (titrated, usually from 46.2 µM), for the others: at the highest dose activity change, negative = growth inhibition, most hits filed as inhibitors; DT40 Tdp1-/- hTDP1 cells, no CPT, ATP luminescence, 48 h; further: nearly all actives have a fitted effect of over 55% in size
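Camptothecin absent (DMSO only). Human TDP1-complemented DT40 knockout cells, 400 cells/well, 37 °C for minimum 48 hr; ATP measured via CellTiter-Glo, 30 min dark incubation, luminescence.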
KB-3-1 cytotox – KB-3-1 parental cell cytotoxicity; KB-3-1 viability, CellTiter-Glo ATP luminescence, 72 h; Potency, µM (highest dose often 46.1 µM), actives largely listed as cytotoxic; hit rate 1.4% among 400,000; AID 1347075; further: nearly all actives have a fitted effect of over 60% in size
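Using CellTiter-Glo luminescence, growth of non-resistant KB-3-1 adenocarcinoma cells is assessed 72 h after pin-tool compound addition at 37 °C. Normalized responses across the concentration series yield fitted curves.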
HT1080 IDH1KD tx – kills HT-1080 cells with IDH1 knockdown; HT-1080 IDH1 knockdown viability, ATP luminescence, 48 h; Potency, µM (titrated, usually from 46.1 µM), inactives show at the top dose activity, negative = toxicity, actives largely listed as cytotoxic; hit rate 2% among 360,000;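 further: 0% = DMSO wells and -100% = cell-free medium wells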
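HT-1080-IDH1KD cells (IDH1 knocked down), 750/well in RPMI with 5% FBS, treated with compound 48 h at 37 degrees C. Viability by CellTiter-Glo luminescence, normalised to DMSO and no-cell wells; concentration-response curves classed.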
* hit, by the source's call; i = inactive; ? = inconclusive; nt = no result shown; ! = repeats disagree; [ ] = dose if it differs, or a comment. The call rests on the fitted dose curve; in most records, active means well fitted curve in the direction sought with a large enough effect; inconclusive means small, poorly fitted or top-dose-only effect, or another doubt; inactive means no such curve, though single readings can be large; an effect the other way counts as inactive or inconclusive. Unless noted, on the % scale 0 is the no-effect control and ±100 the full control effect; potency means the concentration at half of the fitted maximal effect.

SMILES	KB-V1 MDR tox	DT40 TDP1 CPT	HT1080-NT tox	DT40 TDP1 no CPT	KB-3-1 cytotox	HT1080 IDH1KD tx
Cc1nc2ccccc2c(=O)n1-c1cccnc1	i	-10.2%	-8.9%	-3.0%	i	-16.3%
COc1ccccc1C=C1C(=O)NC(=S)NC1=O	i	-17.3%	-2.0%	2.2%	i	-4.9%
O=C(O)c1[nH]n(-c2ccc(S(=O)(=O)O)cc2)c(=O)c1N=Nc1ccc(S(=O)(=O)O)cc1	i	?	nt	?	i	nt
c1ccc(C2CN3CCC2CC3)cc1 (stereo not given)	i	4.8%	-4.7%	-4.4%	i	-0.2%
CCN(CC)S(=O)(=O)c1ccc2c(c1)c(=O)c(C(=O)NCc1ccccc1OC)cn2C	i	23.1µM*	nt	18.4µM*	i	nt
O=C1NC(=S)N(c2ccccc2)C(=O)C1C(c1ccncc1)C1C(=O)NC(=S)N(c2ccccc2)C1=O (stereo not given)	i	2.5%	19.6%	-18.1%	i	17.0%
Cc1ccc(CNCc2c(C(=O)O)n(Cc3ccccc3C)c3cc(C)ccc23)cc1	i	?	nt	7.31µM*	?	nt
N#Cc1nn(-c2c(Cl)cc(C(F)(F)F)cc2Cl)c(N)c1S(=O)C(F)(F)F (stereo not given)	nt	9.62µM*	nt	8.57µM*	nt	nt
C[N+](C)(C)CCOC(=O)C(O)(c1ccccc1)c1ccccc1	nt	-4.7%	nt	-1.4%	nt	nt
O=C(C(=O)N1CCOCC1)c1cn(Cc2ccc(F)cc2)c2ccccc12	i	-7.0%	-11.5%	7.9%	i	-12.1%
Cc1ccc(-n2c(C)nc3ccccc3c2=O)cc1C	i	?	-1.1%	14.6µM*	i	-2.1%
O=C1N[C@@H](Cc2ccccc2)C(=O)N2[C@H]1C[C@H]1c3ccccc3N(OOSc3ccccc3)[C@H]12	i	20.6µM*	-11.6%	16.4µM*	i	-7.0%
CCOC(=O)c1ccc(NC(=O)Nc2cc3c(cc2N2CCCCC2)n(CC)c(=O)n3CC)cc1	i	11.6µM*	nt	10.3µM*	?	nt
Cc1nc(-c2cccc(CN(C)C(=O)Oc3ccc([N+](=O)[O-])cc3)c2)no1	i	?	-18.0%	16.4µM*	i	-24.9%
COc1ccc2nc(-c3ccc(CN4CCC(n5c(=O)[nH]c6ccccc65)CC4)cc3)c(-c3ccccc3)nc2c1	?	18.4µM*	?	14.6µM*	?	?
C=CCn1c(O)c(C(CC)=NCc2ccco2)c(=O)[nH]c1=O	i	3.8%	7.5%	-19.6%	i	2.0%
COc1ccc(NC(=O)c2sc3nc4c(cc3c2N)N2CCC4CC2)cc1OC	i	?	nt	25.9µM*	i	nt
CCC(C)C1NC(=O)C(NC(=O)C(CC(C)C)N(C)C(=O)C2CCCN2C(=O)C(C)O)C(C)OC(=O)C(Cc2ccc(OC)cc2)N(C)C(=O)C2CCCN2C(=O)C(CC(C)C)NC(=O)[C@H](C)C(=O)[C@H](C(C)C)OC(=O)CC1O (stereo not given in full)	8.2µM*	0.0366µM*	0.231µM*	0.0291µM*	0.164µM*	0.013µM*
COC(=O)C1=C(c2ccc(-c3ccccc3)c(F)c2)C[C@@H]2CC[C@H]1N2C(=O)NCCCOC(C)C	i	14.6µM*	-6.3%	13µM*	?	-8.4%
Cc1c(C(=O)N2CCC3(CC2)OCCO3)oc2ccc(S(=O)(=O)N3CCOCC3)cc12	i	-24.1%	5.8%	-2.1%	i	14.1%
Cc1ccc(-n2nc3ccc(NC(=O)COc4ccccc4C)cc3n2)cc1	?	?	nt	?	i	nt
C[C@]12Cc3nonc3C[C@@H]1CC[C@@H]1[C@@H]2CC[C@@]2(C)[C@H]1CC[C@]2(C)O	nt	-6.9%	nt	?	nt	nt
O=C1CN=C(c2ccc[nH]2)c2cc(Cl)ccc2N1	i	0.164µM*	-4.3%	0.0326µM*	i	-11.4%
O=C(COc1ccccc1/C=C1/NC(=O)NC1=O)Nc1ccccc1	i	20.6µM*	1.1%	?	i	13.4%
COc1cc(C)c(CNCCc2c[nH]c3ccccc23)cc1C	?	8.2µM*	?	7.31µM*	?	?
SMILES	KB-V1 MDR tox	DT40 TDP1 CPT	HT1080-NT tox	DT40 TDP1 no CPT	KB-3-1 cytotox	HT1080 IDH1KD tx
COC(=O)C1=C(c2ccc(-c3ccccc3)c(F)c2)C[C@@H]2CC[C@H]1N2C(=O)NCc1cccc2ccccc12	i	23.1µM*	?	23.1µM*	i	-11.7%
COC(=O)C(Cc1ccc(N(CCCl)CCCl)cc1)N=Cc1ccccc1O (stereo not given)	i	0.116µM*	?	0.082µM*	?	25.9µM*
CC(=O)[C@H]1CC[C@H]2[C@@H]3CC[C@@H]4C[C@H](O)CC[C@]4(C)[C@H]3CC[C@]12C	nt	-9.2%	nt	-19.7%	nt	nt
O=c1[nH]c(=O)n(C2CCCCC2)c(O)c1/C=C/C=Nc1ccccc1	i	-3.1%	-5.1%	0.5%	i	14.2%
Oc1ccc(Cl)c(Cl)c1Cl	i	2.7%	14.9%	-4.9%	i	4.0%
Cc1cccc(N2CCN(CCc3ccccc3)CC2)c1C	?	?	-0.4%	?	i	8.9%
COc1ccc(NC(=O)CCc2nc(C3=CCN(Cc4cccc(Cl)c4)CC3)no2)c(OC)c1	i	5.8µM*	nt	18.4µM*	i	nt
COC(=O)C1=CN(c2ccc(C(C)(C)C)cc2)C(N)=C(C#N)C1c1cccc([N+](=O)[O-])c1 (stereo not given)	?	?	0.8%	23.1µM*	i	-4.0%
Cc1cc(=O)oc2c1c(C)nn2-c1nn[nH]n1	i	20.6µM*	5.0%	?	i	7.2%
CCC(=O)Nc1ccc(C(=O)OCc2ccccc2Cl)cc1	14.6µM*	?	3.4%	?	i	3.3%
CC1=NCCc2c1[nH]c1cc(O)ccc21	i	?	18.5%	26.6µM*!	i	-12.2%
COc1ccc(CNCCc2ccccc2F)c(OC)c1C	i	14.6µM*	-16.8%	23.1µM*	i	-23.9%
CCCCOc1ccc(CCN)cc1Cl	i	2.31µM*	-14.9%	2.06µM*	i	-6.4%
COc1cc([C@@H]2c3cc4c(cc3[C@H](O)[C@H]3COC(=O)[C@@H]23)OCO4)cc(OC)c1OC	?	0.0708µM*	nt	0.0251µM*	1.84µM*	nt
Cc1o[nH]c(=O)c1C[C@H](N)C(=O)O	nt	6.4%	nt	0.1%	nt	nt
c1ccc(CN2COC3CCCCCC32)cc1 (stereo not given)	i	?	28.1%	-17.6%	i	2.2%
CCCC12CN3CC(C)(CN(C1)C3c1c(C)[nH]c(=O)[nH]c1=O)C2=O (stereo not given)	i	-3.4%	nt	-23.5%	i	nt

From PubChem BioAssay
